# Laboratory results as given in PubChem BioAssay (NCATS).
# Several values for one entry are separate records, joined by “and”; a condition that tells them apart may be missing. Identical values can stand only once. Unmarked numbers belong to inactive results. Inconclusive results are not listed. Activity calls are given as the source filed them. The call rests on the fitted dose curve; in most records, active means well fitted curve in the direction sought with a large enough effect; inconclusive means small, poorly fitted or top-dose-only effect, or another doubt; inactive means no such curve, though single readings can be large; an effect the other way counts as inactive or inconclusive.
# Columns and labels:
# [1] = biological target: Cytochrome P450 3A4 (Homo sapiens) (UniProt P08684); test: qHTS Assay for Inhibitors and Substrates of Cytochrome P450 3A4 (AID 884); further: nearly all actives have a fitted effect of over 50% in size; further: potency means the concentration at half of the fitted maximal effect
# Cytochrome P450 3A4 (Homo sapiens), sequence (P08684 whole entry, looked up): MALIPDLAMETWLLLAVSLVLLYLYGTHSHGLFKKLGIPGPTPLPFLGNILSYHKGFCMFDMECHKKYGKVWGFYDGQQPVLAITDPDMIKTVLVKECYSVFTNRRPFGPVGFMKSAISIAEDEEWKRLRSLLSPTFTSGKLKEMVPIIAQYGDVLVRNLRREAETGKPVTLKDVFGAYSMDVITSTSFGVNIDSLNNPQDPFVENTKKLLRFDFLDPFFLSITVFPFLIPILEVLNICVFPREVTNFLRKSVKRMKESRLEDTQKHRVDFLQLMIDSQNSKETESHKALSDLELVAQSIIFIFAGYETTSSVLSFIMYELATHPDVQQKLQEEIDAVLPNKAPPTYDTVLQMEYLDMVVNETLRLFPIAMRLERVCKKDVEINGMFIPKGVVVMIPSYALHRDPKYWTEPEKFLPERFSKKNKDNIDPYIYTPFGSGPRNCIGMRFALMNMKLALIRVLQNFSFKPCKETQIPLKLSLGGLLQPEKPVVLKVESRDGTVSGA
# Method in brief: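 Luminescent readout of luciferin produced by CYP3A4 (20 nM) dealkylation of Luciferin-PPXE, 25 uM (its KM). NADPH-driven reaction ran 60 min at RT after 10 min compound preincubation; data scaled to 57 uM ketoconazole as 100% inhibition.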
# [2] = biological target: Cytochrome P450 2C9 (Homo sapiens) (UniProt P11712); test: qHTS Assay for Inhibitors and Substrates of Cytochrome P450 2C9 (AID 883); further: potency means the concentration at half of the fitted maximal effect; nearly all actives have a fitted effect of over 60% in size
# Cytochrome P450 2C9 (Homo sapiens), sequence (P11712 whole entry, looked up): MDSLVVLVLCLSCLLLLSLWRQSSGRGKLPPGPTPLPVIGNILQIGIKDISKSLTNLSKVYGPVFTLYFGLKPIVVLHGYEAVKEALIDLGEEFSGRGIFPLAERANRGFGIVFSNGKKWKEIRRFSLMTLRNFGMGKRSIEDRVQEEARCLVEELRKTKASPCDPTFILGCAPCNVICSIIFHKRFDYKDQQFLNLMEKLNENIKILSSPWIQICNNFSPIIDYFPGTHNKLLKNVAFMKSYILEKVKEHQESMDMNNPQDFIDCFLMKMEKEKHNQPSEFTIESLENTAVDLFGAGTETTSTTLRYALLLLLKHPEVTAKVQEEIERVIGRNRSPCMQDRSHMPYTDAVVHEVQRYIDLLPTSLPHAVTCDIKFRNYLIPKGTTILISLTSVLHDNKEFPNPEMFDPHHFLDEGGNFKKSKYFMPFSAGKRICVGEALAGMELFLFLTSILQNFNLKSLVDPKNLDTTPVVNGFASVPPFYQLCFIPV
# Method in brief: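 Human CYP2C9 (10nM) hydroxylated Luciferin-H (100uM, at its KM) to luciferin in 25mM KPO4. Compound was preincubated 10 min at 37C, then NADPH regeneration started a 60 min reaction at 37C. Luminescence was read after detection reagent, normalized to 57uM sulphaphenazole.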
# [3] = biological target: Cytochrome P450 2C19 (Homo sapiens) (UniProt P33261); test: qHTS Assay for Inhibitors and Substrates of Cytochrome P450 2C19 (AID 899); further: potency means the concentration at half of the fitted maximal effect; nearly all actives have a fitted effect of over 60% in size
# Cytochrome P450 2C19 (Homo sapiens), sequence (P33261 whole entry, looked up): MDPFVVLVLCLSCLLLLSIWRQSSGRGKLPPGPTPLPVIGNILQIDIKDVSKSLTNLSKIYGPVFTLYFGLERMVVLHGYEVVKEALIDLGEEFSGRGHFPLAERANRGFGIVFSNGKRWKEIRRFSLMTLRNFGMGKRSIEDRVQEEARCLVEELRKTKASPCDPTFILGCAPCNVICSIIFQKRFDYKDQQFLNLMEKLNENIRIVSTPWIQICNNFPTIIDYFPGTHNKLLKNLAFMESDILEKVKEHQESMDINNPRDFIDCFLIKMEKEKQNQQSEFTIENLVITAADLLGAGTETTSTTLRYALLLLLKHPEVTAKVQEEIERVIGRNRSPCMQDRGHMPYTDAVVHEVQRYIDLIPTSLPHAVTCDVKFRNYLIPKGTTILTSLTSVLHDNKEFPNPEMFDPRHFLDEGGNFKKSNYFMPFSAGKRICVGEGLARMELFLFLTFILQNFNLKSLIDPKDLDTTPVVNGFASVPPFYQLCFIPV
# Method in brief: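 Human CYP2C19 (5nM) with Luciferin-H EGE at 10uM (its KM) in 50mM KPO4 was preincubated with compound for 10 min at 37C. NADPH regeneration started a 60 min 37C reaction. Luciferin was read by luminescence, normalized to 57uM ketoconazole.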
# [4] = biological target: Cytochrome P450 3A4 (Homo sapiens) (UniProt P08684); test: qHTS Assay for Activators of Cytochrome P450 3A4 (AID 885); further: nearly all actives have a fitted effect of over 65% in size
# Method in brief: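 Human CYP3A4 dealkylates Luciferin-PPXE to luciferin, which luciferase detection converts to light. Substrate was at its KM (25uM), buffer 200mM KPO4, reaction 60 min at RT.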
smiles,measurement,setting,value
Cn1c(=O)c(C(=O)COC(=O)c2cc(C3CC3)nc3ccccc23)c(N)n(Cc2ccccc2)c1=O,Potency,[1],inactive
COc1ccc(O[C@H]2C=C[C@@H](c3ccccc3)O[C@H]2COC(=O)N2CCCCC2)cc1,Potency,[2],2.51 µM (active)
same,Potency,[3],0.501 µM (active)
C[C@@H]1C=C[C@](Cc2ccccc2)(C(=O)O)N1C(=O)c1ccccc1,Potency,[1],inactive
COC(=O)c1ccc(C23CC4(C2)[C@H](CN(Cc2ccc(C(F)(F)F)cc2)[C@@H]4c2ccccc2)C3c2ccc(Cl)nc2)cc1 (stereo partly specified),Potency,[1],inactive
Cc1cc(C(=O)O)sc1C(N)C(=O)O (stereo unspecified),Potency,[1],inactive
O=C(O)c1cc(C(F)(F)F)nc2ccccc12,Potency,[1],inactive
COC(=O)[C@@H]1C[C@@]2(O)[C@H](O)[C@H](O)[C@H](O)C[C@H]2N1Cc1ccc(C)s1,Potency,[1],inactive
CC(Cc1ccccc1)C(=O)NCC1CC1 (stereo unspecified),Potency,[1],inactive
Cc1ccc(S(=O)(=O)N[C@H]2COC(=O)C/C=C\[C@@H](C)[C@H](NS(=O)(=O)c3ccc(C)cc3)COC(=O)C/C=C\[C@H]2C)cc1,Potency,[1],3.16 µM (active)
same,"activity change, positive = activation",[4],-62.5% [at 11.4 µM]
CCC1=C(OC(=O)N(CC)CC)N2C(=O)OC(=NCC3CC3)[C@]2(Cc2ccccc2)[C@H]2C1=CC[C@H]1C(=O)NC(=O)[C@H]12,Potency,[1],2 µM (active)
same,Potency,[4],inactive
CCC1=C(OC(=O)N(CC)CC)N2C(=O)OC(=NCc3ccccc3)[C@]2(C)[C@H]2C1=CC[C@H]1C(=O)N(CC)C(=O)[C@H]12,Potency,[1],3.16 µM (active)
same,Potency,[4],inactive
CCC1=C(OC(=O)N(CC)CC)N2C(=O)OC(=NCC(=O)OC)[C@]2(Cc2ccccc2)[C@H]2C1=CC[C@H]1C(=O)NC(=O)[C@H]12,Potency,[1],6.31 µM (active)
same,Potency,[4],inactive
COC(=O)c1cccc(C23CC4(C2)[C@H](CN(C)[C@@H]4c2ccccc2)C3c2ccccc2)c1 (stereo partly specified),Potency,[1],7.94 µM (active)
same,Potency,[4],inactive
CC(C)(C)N1C(=O)[C@H]2[C@H]3[C@H](O)[C@H](O)C/C(=N/OC[C@@H](O)COCc4ccco4)[C@@H]3CC[C@@H]2C1=O,Potency,[1],5.01 µM (active)
same,"activity change, positive = activation",[4],-87.2% [at 11.4 µM]
CO[C@@H]1COC(=O)C/C=C\[C@H](C)[C@@H](NS(=O)(=O)c2ccc(C)cc2)COC(=O)C/C=C\[C@@H]1C,Potency,[1],3.98 µM (active) and 3.16 µM (active)
same,"activity change, positive = activation",[4],-70.4% [at 11.4 µM] and -70.5% [at 11.4 µM]
COCCN=C1OC(=O)N2C(=O)C3=C4C(C[C@H]5C(=O)N(c6ccccc6)C(=O)[C@H]5[C@H]4[C@@]12Cc1ccccc1)[C@H]1C(=O)N(c2ccccc2)C(=O)[C@H]1[C@H]3C (stereo partly specified),Potency,[1],5.01 µM (active)
same,Potency,[4],inactive
FC(F)(F)c1ccc(CN2C[C@@H]3C(c4ccc(Cl)nc4)C4(c5cccnc5)CC3(C4)[C@H]2c2ccccc2)cc1 (stereo partly specified),Potency,[1],15.8 µM (active)
same,Potency,[4],inactive
CCC1=C2CC[C@H]3C(=O)N(CC(=O)OC)C(=O)[C@H]3[C@H]2[C@@]2(Cc3ccccc3)C(=NCCc3c[nH]c4ccccc34)OC(=O)N2C1=O,Potency,[1],1.26 µM (active)
same,Potency,[4],inactive
Clc1ccc(C2[C@H]3CN(Cc4cccnc4)[C@H](c4ccccc4)C34CC2(c2cccnc2)C4)cn1 (stereo partly specified),Potency,[1],2.51 µM (active)
same,Potency,[4],inactive
CO[C@H]1COC(=O)C/C=C\[C@H](C)[C@@H](NS(=O)(=O)c2ccc(C)cc2)COC(=O)CCC[C@@H]1C,Potency,[1],3.98 µM (active)
same,"activity change, positive = activation",[4],-92.6% [at 11.4 µM]
CCC1=C2CC[C@H]3C(=O)N(CC)C(=O)[C@H]3[C@H]2[C@@]2(Cc3ccccc3)C(=NCC3CC3)OC(=O)N2C1=O,Potency,[1],2.51 µM (active)
same,Potency,[4],inactive
S=C=Nc1cccc(NC(=S)NCCCCNC(=S)Nc2cccc(N=C=S)c2)c1,Potency,[1],3.16 µM (active)
same,Potency,[4],inactive
CCCNC(=O)OC[C@@H]1O[C@H](CCO/N=C(\C)CCN2CCCCc3nc(C)c(C)cc32)C=C[C@@H]1Oc1ccc(OC)cc1,Potency,[1],3.16 µM (active)
same,"activity change, positive = activation",[4],-95.5% [at 11.4 µM]
CCC1=C2CC[C@H]3C(=O)N(c4ccccc4)C(=O)[C@H]3[C@H]2[C@@]2(Cc3ccccc3)C(=O)N(CC(=O)OC)C(=O)N2C1=O,Potency,[1],3.98 µM (active)
same,Potency,[4],inactive
COC(=O)[C@@H]1C[C@H]2CC[C@H](O)C[C@H]2N1Cc1c(F)cccc1Cl,Potency,[1],15.8 µM (active)
same,Potency,[4],inactive
CCC1=C2CC[C@H]3C(=O)N(c4ccccc4)C(=O)[C@H]3[C@H]2[C@@]2(C)C(=NCC(=O)OC)OC(=O)N2C1=O,Potency,[1],15.8 µM (active)
same,Potency,[4],inactive
COC(=O)C/C=C\[C@@H](C)[C@@H](/C=N\O[C@@H](C)c1cn([C@H]2COC[C@H]2O)nn1)NS(=O)(=O)c1ccc(C)cc1,Potency,[1],3.98 µM (active)
same,"activity change, positive = activation",[4],-71.6% [at 11.4 µM]
COC(=O)c1ccc(C(NC(=O)OCc2ccccc2)/C(=C/[C@@H](C)C(=O)NCc2ccncc2)c2cccnc2)cc1 (stereo partly specified),Potency,[1],1.26 µM (active)
same,Potency,[4],inactive
COC(=O)NC(c1ccco1)C(C(C)=O)C(=O)OC (stereo unspecified),Potency,[1],3.16 µM (active)
same,"activity change, positive = activation",[4],-66.9% [at 11.4 µM]
Cn1c(=O)c(C(=O)COC(=O)c2cc(-c3ccco3)nc3ccccc23)c(N)n(Cc2ccccc2)c1=O,Potency,[1],12.6 µM (active)
same,Potency,[4],inactive
COC(=O)C/C=C\[C@@H](C)[C@@H](/C=N\O[C@@H](C)CN1CCCCc2nc(C)c(C)cc21)NS(=O)(=O)c1ccc(C)cc1,Potency,[1],3.98 µM (active)
same,"activity change, positive = activation",[4],-78.5% [at 11.4 µM]
C#CCCCO/N=C1/C[C@@H](O)[C@@H](O)[C@@H]2[C@@H]3C(=O)N(Cc4ccccc4)C(=O)[C@H]3CC[C@H]12,Potency,[1],3.98 µM (active)
same,"activity change, positive = activation",[4],-103% [at 11.4 µM]
COC(=O)[C@@H]1C[C@@H]2CC[C@@H](O)C[C@@H]2N1Cc1ccc(-c2ccccc2)cc1,Potency,[1],20 µM (active)
same,Potency,[4],inactive
CCC1=C2CC[C@H]3C(=O)N(c4ccccc4)C(=O)[C@H]3[C@H]2[C@@]2(C)C(=NCc3ccccc3)OC(=O)N2C1=O,Potency,[1],3.98 µM (active)
same,Potency,[4],inactive
CN1C[C@@H]2C(c3ccc(C(F)(F)F)cc3)C3(c4ccc(C#N)cc4)CC2(C3)[C@H]1c1ccccc1 (stereo partly specified),Potency,[1],20 µM (active)
same,Potency,[4],inactive
COC(=O)[C@@H]1C[C@H]2CC[C@H](O)C[C@H]2N1Cc1ccc(Cl)cc1,Potency,[1],12.6 µM (active)
same,Potency,[4],inactive
Cc1ccc(S(=O)(=O)N[C@H]2COC(=O)C/C=C\[C@H](C)[C@@H](NS(=O)(=O)c3ccc(C)cc3)COC(=O)C/C=C\[C@@H]2C)cc1,Potency,[1],3.98 µM (active)
same,"activity change, positive = activation",[4],-90.7% [at 11.4 µM]
COC(=O)[C@@H]1C[C@@H]2CC[C@@H](O)C[C@@H]2N1Cc1ccccc1OS(=O)(=O)c1ccc(C)cc1,Potency,[1],2.51 µM (active)
same,Potency,[4],inactive
CCC1=C(OC(=O)N(CC)CC)N2C(=O)OC(=NCCc3c[nH]c4ccccc34)[C@]2(Cc2ccccc2)[C@H]2C1=CC[C@H]1C(=O)NC(=O)[C@H]12,Potency,[1],2 µM (active)
same,Potency,[4],inactive
CC(=O)N1C2(C=CC1(C)C(=O)NCCN1CCOCC1)CCCCC2 (stereo unspecified),Potency,[1],10 µM (active)
same,Potency,[4],inactive
CCC1=C2CC[C@H]3C(=O)N(CC)C(=O)[C@H]3[C@H]2[C@@]2(C)C(=O)N(CC(=O)OC)C(=O)N2C1=O,Potency,[1],7.94 µM (active)
same,Potency,[4],inactive
COC(=O)c1ccc(C(/C=C/[C@@H](C)C(=O)NCc2ccc(OC)c(O)c2)NC(=O)OCc2ccccc2)cc1 (stereo partly specified),Potency,[1],6.31 µM (active)
same,Potency,[4],inactive
COC(=O)[C@@H]1C[C@@H]2CC[C@@H](O)C[C@@H]2N1Cc1ccc(OC)cc1,Potency,[1],15.8 µM (active)
same,Potency,[4],inactive
CCC1=C(OC(=O)N(CC)CC)N2C(=O)OC(=NCC(=O)OC)[C@]2(C)[C@H]2C1=CC[C@H]1C(=O)N(CC(=O)OC)C(=O)[C@H]12,Potency,[1],10 µM (active)
same,Potency,[4],inactive
CCc1cc(C(C)=O)c(O)cc1OCCCCCC(C)(C)c1nn[nH]n1,Potency,[1],10 µM (active)
same,Potency,[4],inactive
CCC1=C(OC(=O)N(CC)CC)N2C(=O)OC(=NCC3CC3)[C@]2(C)[C@H]2C1=CC[C@H]1C(=O)N(C)C(=O)[C@H]12,Potency,[1],10 µM (active)
same,Potency,[4],inactive
CCC1=C2CC[C@H]3C(=O)N(C)C(=O)[C@H]3[C@H]2[C@@]2(Cc3ccccc3)C(=NCC(=O)OC)OC(=O)N2C1=O,Potency,[1],10 µM (active)
same,Potency,[4],inactive
COC(=O)C[C@@H]1O[C@H]1[C@H](C)[C@@H](OC)C(C)C,Potency,[1],3.98 µM (active)
same,"activity change, positive = activation",[4],-66.6% [at 11.4 µM]
CCC1=C(OC(=O)N(CC)CC)N2C(=O)OC(=NCC3CC3)[C@]2(C)[C@H]2C1=CC[C@H]1C(=O)NC(=O)[C@H]12,Potency,[1],10 µM (active)
same,Potency,[4],inactive
COC(=O)c1ccc(C23CC4(C2)[C@H](CN(Cc2cccnc2)[C@@H]4c2ccccc2)C3c2ccc(C(F)(F)F)cc2)cc1 (stereo partly specified),Potency,[1],5.01 µM (active)
same,Potency,[4],inactive
C/C(CCN1CCCCc2nc(C)c(C)cc21)=N\O[C@@H](C)c1cn([C@H](CO)Cc2ccccc2)nn1,Potency,[1],3.98 µM (active) and 5.01 µM (active)
same,"activity change, positive = activation",[4],-72.3% [at 11.4 µM] and -80.4% [at 11.4 µM]
CCC1=C2CC[C@H]3C(=O)N(c4ccccc4)C(=O)[C@H]3[C@H]2[C@@]2(Cc3ccccc3)C(=NCCc3c[nH]c4ccccc34)OC(=O)N2C1=O,Potency,[1],1.26 µM (active)
same,Potency,[4],inactive
C#CCCCO/N=C1/C[C@@H](O)[C@@H](O)[C@@H]2[C@@H]3C(=O)N([C@@H](C)c4ccccc4)C(=O)[C@H]3CC[C@H]12,Potency,[1],3.98 µM (active)
same,"activity change, positive = activation",[4],-89.1% [at 11.4 µM]
CCC1=C(OC(=O)N(CC)CC)N2C(=O)OC(=NCC3CC3)[C@]2(C)[C@H]2C1=CC[C@H]1C(=O)N(CC)C(=O)[C@H]12,Potency,[1],3.98 µM (active)
same,Potency,[4],inactive
